Screening data from PubChem.
Hits are enriched below; roughly 2.4% of the tested compounds scored in any of these assays.
D2 ag-1 – activates the human D2 dopamine receptor; P14416; DiscoveRx PathHunter D2 beta-arrestin, luminescence, 90 min; 100% = 57 uM dopamine signal; activation, % (concentration not given with the values); 360,000 tested, 0.084% active; AID 624465; in the data active = activation above about 40%; inconclusive = between about 15% and that limit
Target sequence (P14416 whole entry, looked up): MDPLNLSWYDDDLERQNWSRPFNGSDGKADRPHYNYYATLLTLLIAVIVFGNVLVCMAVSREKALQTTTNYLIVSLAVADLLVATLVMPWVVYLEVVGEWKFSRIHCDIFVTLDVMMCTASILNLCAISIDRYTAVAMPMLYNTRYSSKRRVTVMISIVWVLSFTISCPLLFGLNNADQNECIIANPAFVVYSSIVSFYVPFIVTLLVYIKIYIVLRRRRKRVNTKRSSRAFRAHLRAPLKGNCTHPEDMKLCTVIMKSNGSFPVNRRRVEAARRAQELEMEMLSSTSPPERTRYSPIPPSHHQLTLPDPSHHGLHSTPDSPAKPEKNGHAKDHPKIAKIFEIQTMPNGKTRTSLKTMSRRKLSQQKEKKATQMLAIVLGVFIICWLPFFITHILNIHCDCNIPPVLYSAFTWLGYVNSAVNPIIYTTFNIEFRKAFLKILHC
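Agonist mode: compounds alone added to overnight-plated D2 PathHunter cells for 90 min at 37 C, with 57 uM final dopamine (EC100) defining full response. Beta-arrestin recruitment detected by chemiluminescent reagent, read after 1 h at ambient temperature.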
D2 ag-2 – D2 dopamine receptor (human) agonism. P14416. HEK293 T-REx D2 cells, calcium flux agonist mode. activation, % at 2 µM. 340,000 tested, 0.53% active. AID 485358;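 active = activation over 3 SD above normal in the single-dose calcium agonist read, cut at about 30% in these data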; also: 0% is about no effect
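Tetracycline-induced HEK293 T-REx cells with force-coupled D2 receptor, plated overnight at 30 C, loaded with no-wash calcium dye. After a 10 s baseline, compound was pin-added and calcium flux read kinetically for 180 s; calcium rises flagged agonists.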
D2 PAM-1 – positive allosteric modulators of human D2 dopamine receptor; potentiation, % at 10 µM; AID 485347; 340,000 tested, 0.34% active; HEK293 T-REx D2, calcium flux, EC20 dopamine potentiation; P14416;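 active = potentiation over 3 SD above the plate norm, cut at about 30% in these data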; also: 0% is about no effect
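Using a no-wash calcium dye in inducible, force-coupled HEK293 Trex cells expressing D2, we tracked fluorescence each second for 180 s after compound, then for 180 s after EC20 dopamine to detect augmented signalling.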
D2 PAM-2 – human D2 receptor positive allosteric modulation. potentiation, % (no concentration beside the values). 360,000 tested, 0.23% active. DiscoveRx D2 beta-arrestin cells, luminescence, 90 min; 100% = 57 uM dopamine signal. P14416; in the data active = potentiation above about 50%; inconclusive = mostly about 30% to 49%
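D2 cells co-treated with compound plus 50 nM dopamine (EC20) for 90 min at 37 deg C to detect potentiation. Beta-arrestin recruitment was read as enzyme-fragment luminescence after 1 h at ambient temperature. Full response was set by 57 uM dopamine.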
D2 antagonist – antagonizes the human D2 dopamine receptor. P14416. 340,000 tested, 2% active. HEK293 TREx D2 cells, calcium flux, dopamine EC80. inhibition, % at 10 µM. AID 485344; in the data active = inhibition above about 30%; inactive = below that, where a call was filed; also: 0% is about no effect
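HEK293 T-REx D2 cells, tet-induced, calcium dye no-wash. Cpd pintool add, 180 s kinetic, then EC80 DA, 180 s kinetic. Ca flux read.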
Numbers without * were called inactive.

How did CC12C(=O)N(c3ccccc3C(=O)O)C(=O)C1C1C=CC2C1 (configuration not stated) do in these assays?
D2 ag-1: -1; D2 ag-2: 4; D2 PAM-1: -8; D2 PAM-2: 11; D2 antagonist: 36*

How did COc1cccc(-c2nnc(SCC(=O)NC3CCS(=O)(=O)C3)n2C)c1 (configuration not stated) do in these assays?
D2 ag-1: 2; D2 ag-2: 1; D2 PAM-1: -4; D2 PAM-2: -14; D2 antagonist: 39*

Results for O=C(Cc1c(F)cccc1Cl)NC1CCN(Cc2ccccc2)CC1 ?
D2 ag-1: -7; D2 PAM-2: -52

What do the screens show for `O=c1oc2ccccc2cc1-c1cn2cc(Cc3ccccc3F)sc2n1`?
D2 ag-2: 1

What do the screens show for `Cc1cc(C)c2nc(N3CCCC(C(=O)NC4CCCC4)C3)sc2c1` (configuration not stated)?
D2 ag-1: -7; D2 PAM-2: -7

What do the screens show for `COc1ccc(S(=O)(=O)c2c(Nc3c(C)cccc3C)sc(C(=O)c3ccc4c(c3)OCO4)c2N)cc1`?
D2 ag-2: 0; D2 PAM-1: 8

How did CN1C(=O)CC(C(=O)Nc2ccc(C(=O)O)cc2)SC1=Nc1ccc(Cl)cc1 (configuration not stated) do in these assays?
D2 ag-2: 0

How did CC(C)(C)OC(=O)NC1CC2CCCC(C1)N2Cc1ccccc1 (configuration not stated) do in these assays?
D2 ag-1: -4; D2 ag-2: 1; D2 PAM-1: -33; D2 PAM-2: -43; D2 antagonist: 60*

How did O=C(C[n+]1ccccc1)N/N=C/c1cc(Br)cc(Br)c1O do in these assays?
D2 ag-1: -7; D2 ag-2: 2; D2 PAM-1: -32; D2 PAM-2: -31; D2 antagonist: 32*

Results for Cc1cc(OCC(O)CN2CCc3ccccc3C2)cc(C(C)C)c1 (configuration not stated) ?
D2 ag-1: inconclusive; D2 ag-2: -1; D2 PAM-1: 14; D2 PAM-2: -38; D2 antagonist: -5

How did Cc1cc(C)c(C#N)c(SCc2cn3ccccc3n2)n1 do in these assays?
D2 ag-1: 1; D2 ag-2: 0; D2 PAM-1: 4; D2 PAM-2: -11; D2 antagonist: -9

What do the screens show for `COc1ccccc1C(=O)N(CCN(C)C)c1nc2cc(C)cc(C)c2s1`?
D2 ag-1: -1; D2 ag-2: 0; D2 PAM-1: -17; D2 PAM-2: -20; D2 antagonist: 38*

What do the screens show for `COc1ccc2c(c1)[nH]c1c(=O)n(Cc3ccccn3)cnc12`?
D2 ag-1: 0; D2 ag-2: -1; D2 PAM-1: 13; D2 PAM-2: 4; D2 antagonist: 15

How did O=C(NCc1ccc2c(c1)CCO2)Nc1cccc(C(F)(F)F)c1 do in these assays?
D2 ag-1: -2; D2 ag-2: 0; D2 PAM-1: -8; D2 PAM-2: -14; D2 antagonist: 40*

What do the screens show for `CCCCN1C2CCCC1CC(NC(=O)c1cccc(Cl)c1)C2` (configuration not stated)?
D2 ag-1: -3; D2 ag-2: 0; D2 PAM-1: -24; D2 PAM-2: -30; D2 antagonist: 31*

Results for CCNC(=O)C1(C)CCN(Cc2csc(-c3ccccc3)n2)C1 (configuration not stated) ?
D2 ag-1: -4; D2 PAM-2: -24

How did Cc1ccc(OCCN2CCC2(C)C(=O)NCc2ccc(C(F)(F)F)cc2)cc1 (configuration not stated) do in these assays?
D2 ag-1: -3; D2 PAM-2: -9

How did Cc1ccc(C(=O)c2coc3c2C(=O)C(=O)c2ccccc2-3)cc1 do in these assays?
D2 ag-1: inconclusive; D2 ag-2: -1; D2 PAM-1: 7; D2 PAM-2: 64*; D2 antagonist: -3

Results for O=C1NC(=Nc2ccc(Cl)cc2)/C(=C/c2ccco2)S1 ?
D2 ag-1: -1; D2 ag-2: 0; D2 PAM-1: -22; D2 PAM-2: -25; D2 antagonist: 59*

What do the screens show for `CCOC(=O)C1(CCOC)CCN(Cc2nc(-c3cccs3)oc2C)CC1`?
D2 ag-1: -3; D2 ag-2: 1; D2 PAM-1: -22; D2 PAM-2: -14; D2 antagonist: 31*

How did CN(C)/C=C/C(=O)c1ccc2noc(-c3cccc(F)c3)c2c1 do in these assays?
D2 ag-1: 46*; D2 ag-2: 0; D2 PAM-1: -2; D2 PAM-2: -4; D2 antagonist: -11

What do the screens show for `O/N=C1\CCCc2ccccc21`?
D2 ag-1: 2; D2 ag-2: 0; D2 PAM-1: 4; D2 PAM-2: -3; D2 antagonist: -12

What do the screens show for `O=C(NC1CCCCCC1)c1ccc2c(c1)sc1nc(-c3ccccc3)cn12`?
D2 ag-2: -1; D2 PAM-1: 6

What do the screens show for `CCC(=O)N1CCc2cc(S(=O)(=O)CCC(=O)NCCC3=CCCCC3)ccc21`?
D2 ag-1: 1; D2 PAM-2: -17

How did Clc1ccc(CN2CCC(c3nc4ccc(Cl)cc4[nH]3)CC2)cc1 do in these assays?
D2 ag-1: -1; D2 ag-2: 0; D2 PAM-1: -30; D2 PAM-2: -37; D2 antagonist: 82*

What do the screens show for `CSc1ccc(CCNC(=O)c2cc(C)nn2-c2ccccc2)cc1`?
D2 ag-1: 1; D2 ag-2: 0; D2 PAM-1: 11; D2 PAM-2: -3; D2 antagonist: -12

Results for O=C(NCc1ccccc1C(F)(F)F)C1CCC(=O)N(CCCc2ccccc2)C1 (configuration not stated) ?
D2 ag-1: -3; D2 ag-2: -1; D2 PAM-1: -5; D2 PAM-2: -5; D2 antagonist: -14

Results for CCN(CCC(=O)Nc1cc([N+](=O)[O-])ccc1OC)Cc1ccccc1 ?
D2 ag-1: -1; D2 ag-2: 1; D2 PAM-1: -25; D2 PAM-2: -39; D2 antagonist: 79*

Results for NC(=O)NNC1=Nc2cccc3cccc1c23 ?
D2 ag-1: 0; D2 ag-2: 4; D2 PAM-1: 5; D2 PAM-2: -8; D2 antagonist: -18

What do the screens show for `O=C(Nc1nnc(SCC(=O)N2CCCCC2)s1)C1CCCCC1`?
D2 ag-1: -3; D2 ag-2: 0; D2 PAM-1: 37*; D2 PAM-2: 5; D2 antagonist: 7
